Bioassay records (PubChem BioAssay)
The list is not random: actives were taken first. Their share in the collection is about 9.9%.
KB-V1 cytotox: kills drug-selected multidrug resistant KB-V1 cells; AID 1347076; hit rate 3.4% among 400,000; Potency, µM (highest dose often 46.1 µM), most hits filed as cytotoxic; KB-V1 MDR cells viability, CellTiter-Glo, 72 h; also: potency is read from the fitted curve at half-maximal effect; % is scaled to controls: 0 for no effect and ±100 for the full control effect; nearly all actives have a fitted effect of over 60% in size
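KB-V1, DMEM (no phenol red) + 10% FBS; cpd pin-transferred, titration series; 72 h, 37 degrees C; CellTiter-Glo, luminescence. Data normalized, curve-fit.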
SW480 rereplic: inducers of DNA re-replication in SW480 colon cancer cells; Potency, µM (top dose mostly 46.1 µM), for inactives: at the top dose re-replication activation, usual class: activators; SW480 DNA re-replication, Hoechst DNA content imaging, 48 h; AID 624297; hit rate 1.8% among 340,000; also: potency is read from the fitted curve at half-maximal effect; % of control where 0% means no effect; nearly all actives have a fitted effect of over 55% in size
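Per well, 250 cells were exposed to pinned compound for 48 hr. Nuclear DNA was visualised with Hoechst (40 min, 37 C) and total object intensity recorded by fluorescence scanning.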
KB-3-1 cytotox: KB-3-1 parental cell cytotoxicity; KB-3-1 viability, CellTiter-Glo ATP luminescence, 72 h; hit rate 1.4% among 400,000; Potency, µM (doses to about 46.1 µM), most hits filed as cytotoxic; also: potency is read from the fitted curve at half-maximal effect; % is scaled to controls: 0 for no effect and ±100 for the full control effect; nearly all actives have a fitted effect of over 60% in size
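KB-3-1 parental drug-naive adenocarcinoma cells in DMEM/10% FBS, incubated 72 h at 37 C with pin-transferred compounds across a concentration series. Viability by CellTiter-Glo luminescence; concentration-response curves fitted after normalization.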
IL1B secr inh: inflammasome signaling inhibition, IL-1 beta readout; THP-1 LPS/ATP IL-1B secretion, AlphaLISA, 16 h; active compounds read low; activity change, % at 57.5 µM; hit rate 4.7% among 360,000; AID 743279; in the data active = activity change below about -50%; inconclusive = mostly about -30% to -49%; also: % is scaled to controls: 0 for no effect and ±100 for the full control effect
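THP-1 cells pretreated 1 hr with compounds (up to 57.5 uM final), then stimulated with LPS (250 ng/mL final) plus ATP (1.25 mM final); secreted IL-1B measured by AlphaLISA after 16 hr, decreased signal indicating inhibition.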
MCF10A rereplic: induces DNA re-replication in MCF 10a normal breast cells | MCF 10A DNA re-replication, Hoechst nuclear intensity, 48 h | Potency, µM (series often up to 46.1 µM), for inactives: top-dose activity, positive = re-replication, most hits filed as activators | hit rate 2.9% among 350,000 | AID 624296; also: potency is read from the fitted curve at half-maximal effect; % of control where 0% means no effect; nearly all actives have a fitted effect of over 50% in size
Active calls of the source: *; i = inactive; ? = inconclusive; / = not tested or not shown; [ ] = another dose, or the depositor's remark. Unless noted, calls follow the shape of the dose curve; as a rule, active = well fitted curve in the direction sought with a large enough effect; inconclusive = small, poorly fitted or top-dose-only effect, or another doubt; inactive = no such curve, though single readings can be large; an effect the other way counts as inactive or inconclusive.

SMILES	KB-V1 cytotox	SW480 rereplic	KB-3-1 cytotox	IL1B secr inh	MCF10A rereplic
Cc1ccc(N(Cc2ccccc2F)S(C)(=O)=O)cc1C	?	-0.3%	i	-4.2	13.0%
Cn1nc(C(=O)N2CCN(C(c3ccccc3)c3ccccc3)CC2)c2ccccc2c1=O	i	-1.9%	i	-3.3	10.4%
CCOc1ccc(C(Nc2cccnc2)c2cc(Cl)c3cccnc3c2O)cc1 (stereo not given)	i	?	?	0.4	?
COc1cc(/C=C2\SC(=O)N(CCN)C2=O)ccc1OS(=O)(=O)c1cc(C)ccc1C	i	-2.4%	i	-109.3*	?
CCCCN(C(=O)CSc1nn(-c2ccc(F)cc2)c(=S)s1)c1c(N)n(CCCC)c(=O)[nH]c1=O	?	?	i	-71.6*	-0.2%
CC1(NC(=O)Nc2cc([N+](=O)[O-])ccc2O)CCS(=O)(=O)C1 (stereo not given)	i	-36.2%	i	-2.3	-5.5%
COC(=O)c1c(NC(=O)c2ccco2)sc(C)c1C	i	?	i	10.0	?
CC1=C(C(=O)N(C(C)C)C(C)C)CC(CC(=O)NCCc2ccccn2)C(=O)N1CCC1=CCCCC1 (stereo not given)	i	/	20.6µM*	-2.2	/
COC(=O)c1ccc(C2c3[nH]c4ccccc4c3C[C@H]3C(=O)N(C)CC(=O)N23)cc1 (stereo not given in full)	i	?	i	28.1	10.4%
O=C(Cc1ccc(F)cc1)Nc1nnc(-c2ccc(F)cc2)o1	i	?	?	7.4	1.9%
CN(C)CC1CCC/C(=C\c2ccc(OC(=O)c3ccc(Cl)cc3)cc2)C1=O (stereo not given)	20.6µM*	?	?	-99.6*	?
OC(c1ccccc1)(c1nc(-c2ccccc2)cs1)C(F)(F)F (stereo not given)	i	/	i	-29.4	/
Cc1cccc(C(=O)OCN2C(=O)c3ccccc3C2=O)c1[N+](=O)[O-]	?	-2.0%	i	-3.9	-1.5%
FC(F)(F)c1ccc(CN2C[C@@H]3C(c4ccc(Cl)nc4)C4(c5ccccc5)CC3(C4)[C@H]2c2ccccc2)cc1 (stereo not given in full)	?	-28.5%	i	13.3	12.9%
Cc1ccc(S(=O)(=O)N2[C@H](c3ccccc3)CC(=O)[C@@H]3CN(S(=O)(=O)c4ccccc4)[C@H](c4ccccc4)C[C@@H]32)cc1	i	/	i	5.7	/
Cc1c(OCC(=O)NC2CC(C)(C)NC(C)(C)C2)ccc2c3c(c(=O)oc12)CCC3	i	?	i	-53.6*	11.2%
CN(C)CC1CC/C(=C\c2ccc(O)cc2)C1=O (stereo not given)	?	10.3µM*	?	-113.2*	3.26µM*
CCOc1ccc(NC(=O)CCc2nnc3ccc(N4CCC5(CC4)OCCO5)nn23)cc1	i	-14.3%	i	21.8	-1.7%
CCN(CC)C(=O)Cn1ncc2c([nH]c3ccc(C)cc32)c1=O	i	/	i	/	/
N#CC(CC(=O)c1ccc(F)cc1)c1ccc2c(c1)OCO2 (stereo not given)	i	-1.2%	i	?	13.6%
COc1ccc2cc(/C=C/C(=O)N3CCN(CC(=O)N4CCCCCC4)CC3)ccc2c1	14.6µM*	-4.4%	i	?	17.7%
O=C(C#Cc1ccccc1)NCc1ccccc1F	?	19.8%	i	-13.5	1.2%
O=C(Cn1nc2ccccc2n1)N/N=C/c1cc(Cl)cc([N+](=O)[O-])c1O	i	11.6µM*	?	36.5	?
COc1ccc(-c2nc(CS(=O)CC(=O)NCc3ccc(Cl)cc3)c(C)o2)cc1OC (stereo not given)	i	-9.2%	i	-21.8	?
COC(=O)c1cc(C)nc(Nc2nc(C(N)Cc3ccc(Cl)cc3)cs2)n1 (stereo not given)	?	/	?	-67.9*	/
SMILES	KB-V1 cytotox	SW480 rereplic	KB-3-1 cytotox	IL1B secr inh	MCF10A rereplic
Cc1ccc(-c2cc(C(=O)NCCCn3ccnc3)c3cc(Br)ccc3n2)o1	20.6µM*	?	i	?	8.5%
CCn1c(SCCC(=O)Nc2ccccc2)nnc1-c1ccc(OC)cc1	?	20.1%	i	58.0	-3.4%
COc1cc(NC(=O)C(Cc2ccccc2)n2cccc2)cc(OC)c1 (stereo not given)	i	?	i	-16.8	?
O=C(CN1C(=O)c2cccc3cccc1c23)N1CCN(c2ccccc2)CC1	i	?	i	5.4	23.1µM*
Cc1cc(C)cc(OCC(=O)Nc2ccccc2N2CCCCC2)c1	i	?	i	23.1	8.2µM*
COC(=O)c1ccccc1NC(=O)Cn1c(-c2nonc2N)nc2ccccc21	?	0.316µM*	0.631µM*	43.2	0.159µM*
COc1cc(/C=C2\SC(=Nc3cccnc3)NC2=O)cc(OC)c1OC	i	2.3%	i	74.7	3.66µM*
COc1ccc(C(=O)CC(CC(=O)c2ccc(OC)cc2)C(=O)O)cc1	?	-7.4%	i	22.4	-3.5%
CCOC(=O)Cc1c(C)nc2c(-c3ccc(OC)c(OC)c3)c(C)nn2c1C	?	/	i	/	/
Cc1ccc(C2CCN(C(=O)Nc3ccc(F)cc3)C2)cc1 (stereo not given)	i	0.3%	i	-67.6*	1.1%
CC(=O)N1CCc2cc(Br)cc(S(=O)(=O)CCC(=O)N3CCN(c4ccccc4Cl)CC3)c21	i	/	i	/	/
C/C(=N\O)c1cc(Cl)cc(Cl)c1O	i	6.5%	i	-82.6*	0.2%
O=C(NCc1ccccc1)C1=C[C@H](c2csc3ccccc23)C[C@H](OCc2ccc(CO)cc2)O1	i	1.3%	i	-52.2*	?
COc1ccccc1NC(=O)Nc1cccc(C)n1	?	-0.2%	20.6µM*	-9.3	5.8%
